Screening data from PubChem.
Sampled rows, rich in hits. Any-hit rate of the full collection: about 4.6%.
D1 ag: activates the human D1 dopamine receptor; P21728; HEK293 T-REx D1 cells, calcium flux, agonist mode; activation, % at 2 µM; 1% of 360,000 active
Target sequence (P21728 whole entry, looked up): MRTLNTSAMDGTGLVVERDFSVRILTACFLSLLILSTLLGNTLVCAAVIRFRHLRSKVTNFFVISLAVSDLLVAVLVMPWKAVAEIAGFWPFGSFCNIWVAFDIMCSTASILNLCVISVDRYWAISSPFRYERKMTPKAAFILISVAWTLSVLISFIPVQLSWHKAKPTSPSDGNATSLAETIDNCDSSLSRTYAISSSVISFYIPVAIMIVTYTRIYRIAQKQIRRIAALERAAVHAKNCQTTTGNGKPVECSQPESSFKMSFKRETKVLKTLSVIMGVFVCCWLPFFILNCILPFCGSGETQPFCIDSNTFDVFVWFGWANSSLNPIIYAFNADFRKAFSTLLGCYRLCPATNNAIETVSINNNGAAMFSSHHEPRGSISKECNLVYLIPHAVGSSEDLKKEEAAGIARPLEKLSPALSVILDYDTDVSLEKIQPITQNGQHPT
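Tetracycline-induced HEK293 TREx D1 cells, force-coupled to calcium signalling, were dye-loaded with a no-wash calcium kit. Compound was pin-added after a 10 s baseline. Fluorescence was read kinetically at 1 cycle/s for 180 s, with calcium rises flagged as agonism.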
D1 PAM: enhances dopamine response at the human D1 receptor. P21728. HEK293 TREx D1 cells, calcium flux, dopamine EC20 potentiation. potentiation, % at 10 µM. 0.036% of 360,000 active. AID 504651; in the data active = potentiation above about 30%
TRHR PAM: TRH receptor (human) allosteric enhancement | enhancement, % at 2 µM | TRHR cells, fluo-8 calcium fluorescence, EC20 TRH enhancement | P34981 | AID 493056 | 0.66% of 360,000 active; in the data active = enhancement above about 30%
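TRHR-expressing cells loaded with fluo-8 calcium dye were read kinetically (ex 480/em 530) during compound addition, then stimulated with an EC20 of TRH (10 nM final). Enhancement of the Gq-mediated intracellular calcium response was scored.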
TRHR ag: TRH receptor (human) agonism; TRHR cells, calcium flux fluo-8, FDSS agonist mode; activation, % at 2 µM; AID 493084; P34981; 0.18% of 360,000 active
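TRHR-expressing cells, plated overnight in medium with 10% serum, were loaded with fluo-8 calcium dye at room temperature. After a 10 s baseline, library compound was pin-added and calcium release was recorded kinetically (ex 480/em 530) as agonist response.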
D1 antag: human D1 dopamine receptor antagonism | HEK293 TREx D1 cells, calcium flux, dopamine EC80; hits give low values | P21728 | activity change, negative = inhibition, % at 10 µM | 3.2% of 360,000 active | AID 504652; in the data active = activity change below about -30%
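Calcium flux readout: force-coupled, inducible Hek293 Trex D1 line, cells induced overnight at 30 C with tetracycline, dye-loaded 30–90 min at RT. Antagonism scored against EC80 dopamine challenge given 180 s after compound.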
Numbers stand for hits; i = inactive; nt = no result shown; ! = not active in a repeat. Rule as the data show it, unless noted: active = activation above about 30%; inactive = the rest.

SMILES | D1 ag | D1 PAM | TRHR PAM | TRHR ag | D1 antag
Cc1c(NC(=O)CSc2nncn2-c2ccccc2)c(=O)n(-c2ccccc2)n1C | i | i | i | i | i
CC(=O)N1N=C(c2cccc([N+](=O)[O-])c2)OC1(C)CC(=O)Nc1ccccc1 (stereo unspecified) | i | i | i | i | -77
COc1ccc(C(=O)Nc2ccc(S(=O)(=O)NC(C)=O)cc2)cc1[N+](=O)[O-] | i | i | i | i | i
CCN(CC)CCNC(=O)c1ccc(NC(=O)Cc2cccc3ccccc23)cc1 | i | i | i | i | i
CCOC(=O)c1ccc(N=c2sc(C(=O)OC)cc(=O)n2CCCN2CCOCC2)cc1 | i | i | i | i | -40.5!
COc1ccc(CNC(=S)Nc2cc(C)ccc2C)cc1 | i | i | i | i | i
CCOC(=O)c1cc(CC)sc1NC(=O)COC(=O)c1cnccn1 | i | i | i | i | i
O=C(Cn1cc(S(=O)(=O)Cc2ccc(F)cc2)c2ccccc21)NCc1ccccc1Cl | 35.7 | i | i | i | i
Cc1nn(C)cc1NC(=O)Cn1nc(C(F)(F)F)cc1C1CC1 | i | i | i | i | -67
CCS(=O)(=O)CCn1c([N+](=O)[O-])cnc1C | i | i | 37.5 | i | i
Cc1cc(=O)n2nc(N3CCCC(C(=O)NCc4ccco4)C3)sc2n1 (stereo unspecified) | i | i | i | i | i
CSc1ccc(CCNC(=O)c2cc3n(n2)CCCN(Cc2ccc(C)cc2)C3=O)cc1 | i | i | i | i | i
Cc1cc(C)nc(N/N=C/c2ccc3c(c2)OCCO3)n1 | i | i | i | i | -32
COc1ccc(-n2[nH]c(C)cc2=O)cc1 | i | i | 33 | i | i
Cc1ccc(NC(=O)CSc2nc3n[nH]c(C)c3c(=N)n2-c2cccc(C)c2)cc1 | i | i | i | i | i
OC(CNCCc1ccc(C(F)(F)F)cc1)COc1ccc2ccccc2c1 (stereo unspecified) | 105.8 | i | i | i | i
CCOc1ccccc1NC(=O)Cc1csc(COc2cccc(C)c2)n1 | 68 | i | i | i | i
Cc1ccc(CNC(=O)C(=O)NCC2OCCN2S(=O)(=O)c2ccc(Br)cc2)cc1 (stereo unspecified) | i | i | 31 | i | i
O=C(Nc1cccc(C(F)(F)F)c1)Nc1ccc2snnc2c1 | 37 | i | i | i | -69
CCOc1ccc(CCNS(=O)(=O)c2c(C)nc3scc(C)n3c2=O)cc1OCC | i | i | i | i | i
CCC1CCC(N2CCN(c3ccc(F)cc3)CC2)CC1 (stereo unspecified) | i | i | i | i | -46.2
COC(=O)N1c2ccccc2C=Cc2ccccc21 | i | i | i | i | i
COC(=O)CNC(=O)c1nn(-c2cccc(OC)c2)c(=O)c2ccccc12 | i | i | i | i | -40
COc1ccc(S(=O)(=O)N2CCC(Oc3ccc(-n4cnnn4)cc3)CC2)cc1OC | i | i | i | i | i
CCN(c1ccc(N=Cc2c(O)n(Cc3ccc(OC)cc3)c(=O)c3ccccc23)cc1)C(C)C | 57 | i | i | i | i
SMILES | D1 ag | D1 PAM | TRHR PAM | TRHR ag | D1 antag
CCN(CC)S(=O)(=O)c1ccc2c(c1)nc(CN(C)C(=O)Nc1ccc(C)c(F)c1)n2C | i | i | i | i | -68
CC(C)(C)c1ccc(OCCCNCc2ccccc2)cc1 | 61 | i | i | i | i
COc1ccc(NC(=O)Nc2cccc(C)n2)c(OC)c1 | i | i | 32.6! | i | i
COc1ccccc1CNS(=O)(=O)c1ccc(-n2cnnn2)c(C)c1 | i | i | i | i | -30.7
O=C1CCCc2c1cc(C(=O)O)c(=O)n2-c1ccccc1 | i | i | i | i | i
c1ccc(Nc2nc3ccccc3n3nnnc23)cc1 | i | i | i | i | -69
CCOc1ccccc1NC(=O)Cn1ncc2c([nH]c3ccccc32)c1=O | i | i | i | i | -30.4
COc1ccc(Cn2ccc3nc(C)c(C(=O)N4CCN(c5cccc(OC)c5)CC4)cc3c2=O)cc1 | i | i | i | i | i
CCOCCCNC(=O)c1ccc2c(=O)n(CCc3ccccc3)c(=O)[nH]c2c1 | i | i | i | i | -39
O=C(CCCCn1c(=O)c2ccccc2n(CC(=O)Nc2ccc(F)cc2F)c1=O)NCc1ccccc1Cl | i | i | i | i | i
Clc1ccc(CCNc2ncnc3nc[nH]c23)cc1 | i | i | i | i | -35
Cc1ccc(O)c(C(=O)c2cc(C#N)c(=O)n(Cc3ccccc3)c2)c1 | i | i | i | i | i
Cc1c(Cl)cccc1-n1ncc(C(=O)N2CCC(C)CC2)c1C1CCN(C(=O)OC(C)(C)C)CC1 | i | i | i | i | i
Cc1cccc(N2CCN(C(=S)NC3CCCCC3)CC2)c1C | i | i | i | i | -33
COc1ccc(CNC(=O)C2CCN(S(=O)(=O)Cc3ccccc3)CC2)cc1 | i | i | i | i | i
O=C(CN(c1cccc(C(F)(F)F)c1)S(=O)(=O)c1ccccc1)Nc1cccc(Cl)c1 | i | i | i | i | i
CSc1ccc(S(=O)(=O)NCC(=O)OCC(=O)N2CCC(C)CC2)cc1[N+](=O)[O-] | i | i | i | i | -31
Cc1cc(N2CCN(S(=O)(=O)c3ccc(Br)cc3)CC2)n2ncnc2n1 | i | i | i | i | i
CCOC(=O)c1sc(NC(=O)c2cccs2)cc1C | i | i | i | i | i
Cc1cc(=O)oc2cc(OC(=O)c3cncc(Br)c3)ccc12 | i | i | i | i | -44.7
CC1CCN(S(=O)(=O)c2ccc3c(ccc(=O)n3CC(=O)NCc3ccccc3Cl)c2)CC1 | i | i | i | i | i
COc1ccccc1CN1C[C@@H]2C[C@@H](c3[nH]c4c(C)cccc4c3C)N3CCC[C@@]23C1=O | 44 | 32 | i | i | i
O=C(NCc1ccccc1)c1onc(CSc2ccccc2)c1C(=O)NCC1CC1 | 45.7 | i | i | i | -50.7
CC(=O)Nc1ccc(S(=O)(=O)NC2(C(F)(F)F)NC(=O)N(CCc3ccc(F)cc3)C2=O)cc1 (stereo unspecified) | i | i | i | i | i
Cc1ccc(-c2c(C(=O)N/N=C/c3cccc(Cl)c3)nnn2-c2nonc2N)cc1 | i | i | i | i | i
SMILES | D1 ag | D1 PAM | TRHR PAM | TRHR ag | D1 antag
CSCCC(NC(=O)c1ccc(Cl)cc1)C(=O)OCC(=O)Nc1ccc(C#N)cc1 (stereo unspecified) | i | i | i | i | -39.9
COc1ccc(C2SCCN2C(=S)Nc2ccc(F)cc2)cc1 (stereo unspecified) | i | i | i | i | i
O=C(Cc1cccs1)N1CCN=C1SCc1ccccc1F | i | i | i | i | -36.3
O=C(CSc1ccc2nnc(-c3ccccn3)n2n1)Nc1ccccc1 | i | i | i | i | i
CCOC(=O)c1ccccc1NC(=O)Cn1c2ncccc2c(=O)n1-c1ccccc1 | i | i | i | i | i
Clc1cccc2c3c([nH]c12)CCNC3 | i | i | i | i | i
